LEDGF integ inh = blocks HIV-1 LEDGF/p75-dependent DNA integration; TR-FRET IN-LEDGF/p75 DNA integration, Eu/Cy5; inhibition, % at 3.7 µM; actives 0.64% (n = 370,000);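 active = inhibition above the screen-wide mean plus 3 SD, cut at about 13% in these data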;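 also: signal is the Cy5 over europium emission ratio at 671 and 618 nm; 0% = plate median of compound wells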
rCAG RNA binder = molecules binding r(CAG) RNA repeats | r(CAG) RNA repeat, TO-PRO-1 dye displacement fluorescence | actives 1.3% (n = 370,000) | inhibition, % at 3 µM;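 active = inhibition above the plate cutoff, the mean of all test compounds on that plate plus 3 SD, cut at about 35% in these data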;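 also: 0% = DMSO alone and 100% = 100 µM mitoxantrone as full dye displacement; higher means more dye released from RNA so lower well fluorescence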
ABHD5-PLIN5 inh = blocks binding of human ABHD5 to perilipin-5 | Q00G26+Q8WTS1 | Split G. princeps luciferase complementation, luminescence, 4 h | inhibition, % at 4 µM | actives 0.78% (n = 360,000);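 active = inhibition above the mean inhibition across every tested compound plus 3 SD, cut at about 22% in these data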;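 also: 0% = DMSO only wells and the 100% control is not disclosed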
Target sequence (Q00G26 whole entry, looked up): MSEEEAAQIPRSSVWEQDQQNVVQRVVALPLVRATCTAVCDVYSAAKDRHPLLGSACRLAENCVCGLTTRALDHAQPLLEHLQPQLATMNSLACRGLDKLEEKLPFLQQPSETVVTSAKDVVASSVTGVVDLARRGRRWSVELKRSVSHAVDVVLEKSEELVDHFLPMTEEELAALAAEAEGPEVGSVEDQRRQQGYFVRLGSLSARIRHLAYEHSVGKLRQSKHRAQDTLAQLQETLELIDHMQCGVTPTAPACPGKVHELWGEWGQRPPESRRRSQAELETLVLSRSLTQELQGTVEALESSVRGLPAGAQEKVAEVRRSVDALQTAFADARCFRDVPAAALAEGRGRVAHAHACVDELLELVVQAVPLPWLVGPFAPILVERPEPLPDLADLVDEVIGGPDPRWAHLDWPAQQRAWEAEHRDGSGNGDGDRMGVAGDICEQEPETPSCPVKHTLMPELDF
Target sequence (Q8WTS1 whole entry, looked up): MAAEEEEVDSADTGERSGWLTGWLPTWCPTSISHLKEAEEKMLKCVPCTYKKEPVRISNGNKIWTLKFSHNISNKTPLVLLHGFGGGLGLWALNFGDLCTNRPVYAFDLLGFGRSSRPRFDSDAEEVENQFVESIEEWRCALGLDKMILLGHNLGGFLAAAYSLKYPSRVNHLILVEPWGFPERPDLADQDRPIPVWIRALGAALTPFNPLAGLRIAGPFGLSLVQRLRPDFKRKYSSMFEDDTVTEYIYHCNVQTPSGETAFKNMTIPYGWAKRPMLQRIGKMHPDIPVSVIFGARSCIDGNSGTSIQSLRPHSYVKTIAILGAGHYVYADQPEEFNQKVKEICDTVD
PRMT1 inh = PRMT1 (human) inhibition, primary screen; actives 1.3% (n = 370,000); inhibition, % at 2.79 µM; recombinant PRMT1, activity-based probe fluorescence polarization; AID 652257; Q99873;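 active = inhibition above about 21% made by adding two undisclosed values, limit read from the data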
MBD2 DNA inh = MBD2-methylated oligo binding inhibition | actives 0.31% (n = 370,000) | inhibition, % at 4.4 µM | TR-FRET, MBD2 binding to methylated oligonucleotide | AID 686964 | Q9UBB5; in the data active = inhibition above about 13%
UHRF1 MBD2 ctr = blocks human UHRF1 binding to methylated DNA | Q96T88 | UHRF1 binding to methylated oligo, TR-FRET | inhibition, % at 4.4 µM | actives 0.75% (n = 370,000); in the data active = inhibition above about 21%;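 also: UHRF1 SRA domain binding a hemimethylated CpG hairpin DNA probe; 0% = median of test compound wells and 100% = reference inhibitor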
rCAG binder conf = r(CAG) RNA repeat binding, confirmation. inhibition, % at 3 µM. shares compounds with rCAG RNA binder. actives 70% (n = 4,300). TO-PRO-1 dye displacement fluorescence;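 active = inhibition above a per-plate cutoff, the mean inhibition of sample wells plus 3 SD, cut at about 35% in these data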;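 also: loss of TO-PRO-1 fluorescence as compound displaces dye from 1x1 AA loop RNA; 0% = DMSO only wells and 100% = 100 µM mitoxantrone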
DNA CAG counter = counter-screen for rCAG RNA binders: DNA CAG dye complex inhibitors. AID 652068. inhibition, % at 3 µM. d(CAG) DNA oligo TO-PRO-1 dye displacement, fluorescence. actives 94% (n = 4,300). shares compounds with rCAG RNA binder;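 active = inhibition above its plate's cutoff, the mean test-well inhibition plus 3 SD, cut at about 4.8% in these data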;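 also: 0% = DNA dye mix with DMSO and 100% = 100 µM mitoxantrone; hits displace the dye from DNA and so lower well fluorescence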
An asterisk follows results filed as active. Only some compounds are listed: those with a hit (about 4.1% of all), similar ones and a draw of the others.

`Cc1ccc(Nc2nnc(SC/C(O)=C(\C#N)c3nc4ccccc4[nH]3)s2)c(C)c1` gave LEDGF integ inh 2, rCAG RNA binder 39*, ABHD5-PLIN5 inh -6, PRMT1 inh 7, MBD2 DNA inh -4, UHRF1 MBD2 ctr -5, rCAG binder conf 41* and DNA CAG counter 16*.
COc1ccc(Cn2ccc3ccc(-c4ccc5ccn(Cc6ccc(C#N)cc6)c5c4)cc32)cc1 was read as LEDGF integ inh -1, rCAG RNA binder 13, PRMT1 inh -4, MBD2 DNA inh 6 and UHRF1 MBD2 ctr 1.
For COc1ccc2ccccc2c1C=Nn1c(-c2n[nH]c3c2CCC3)n[nH]c1=S the results were LEDGF integ inh 0, rCAG RNA binder 48*, PRMT1 inh 3, MBD2 DNA inh -4, UHRF1 MBD2 ctr -5, rCAG binder conf 49* and DNA CAG counter 18*.
For Cc1nc2cc[nH]n2c(=O)c1CCc1ccccc1 the results were LEDGF integ inh 0, rCAG RNA binder 1, PRMT1 inh 3, MBD2 DNA inh -6 and UHRF1 MBD2 ctr 0.
Screening Cc1cc(=O)[nH]c2ccccc12 returned LEDGF integ inh -1, rCAG RNA binder -1, ABHD5-PLIN5 inh 1, PRMT1 inh 0, MBD2 DNA inh -2 and UHRF1 MBD2 ctr 2.
`O=C(NC(=S)Nc1cccc([N+](=O)[O-])c1)c1ccco1` gave LEDGF integ inh 0, rCAG RNA binder 1, ABHD5-PLIN5 inh -7, PRMT1 inh -3, MBD2 DNA inh -6 and UHRF1 MBD2 ctr 2.
`O=C(CC(C(=O)O)c1ccc(Cl)cc1Cl)c1ccc(Cl)cc1` (configuration not stated) gave LEDGF integ inh 4, rCAG RNA binder 41*, ABHD5-PLIN5 inh 9, PRMT1 inh -2, MBD2 DNA inh -1, UHRF1 MBD2 ctr 3, rCAG binder conf 21 and DNA CAG counter 4.
Screening COc1ccc2ccccc2c1-c1c(C(=O)c2ccc(Br)cc2)[nH]c(N)c1C(=O)NC1CCCCC1 returned LEDGF integ inh 2, PRMT1 inh -7, MBD2 DNA inh 1 and UHRF1 MBD2 ctr 0.
Screening CC(C)(C)OC(=O)N1C[C@@]23C[C@H](c4cccc(F)c4)[C@@H](C[C@@H]2S1(=O)=O)O3 returned LEDGF integ inh -3, rCAG RNA binder 3, PRMT1 inh 3, MBD2 DNA inh 0 and UHRF1 MBD2 ctr -3.
CC(C)=CCc1c(O)cc2oc3c(CC=C(C)C)c(O)c(O)c(CC=C(C)C)c3c(=O)c2c1O was read as LEDGF integ inh -4, rCAG RNA binder 72*, ABHD5-PLIN5 inh 1, PRMT1 inh 3, MBD2 DNA inh -3, UHRF1 MBD2 ctr 1, rCAG binder conf 67* and DNA CAG counter 47*.
For COc1ccc(CCn2cnn3c(=O)c4ccccc4nc3c2=O)cc1OC the results were LEDGF integ inh 0, rCAG RNA binder 1, PRMT1 inh -4, MBD2 DNA inh 6 and UHRF1 MBD2 ctr 0.
`CCCC[C@@H]1C=C(C(=O)O)[C@H](c2ccc(Br)cc2)N1S(=O)(=O)c1ccc(C)cc1` gave LEDGF integ inh 4, rCAG RNA binder 53*, ABHD5-PLIN5 inh 4, PRMT1 inh 5, MBD2 DNA inh 4, UHRF1 MBD2 ctr 1, rCAG binder conf 54* and DNA CAG counter 19*.
Screening Cc1ccc(NC(=O)COc2cccc(/C=C3\SC(=S)N(CCC(=O)O)C3=O)c2)cc1Cl returned LEDGF integ inh -3, rCAG RNA binder 23, ABHD5-PLIN5 inh -4, PRMT1 inh 11, MBD2 DNA inh 3 and UHRF1 MBD2 ctr -5.
`COc1ccc(/C=C2/SC(=O)N(CCC(=O)Nc3ccc(S(=O)(=O)Nc4nccs4)cc3)C2=O)cc1` gave LEDGF integ inh -1, rCAG RNA binder 84*, ABHD5-PLIN5 inh 3, PRMT1 inh 4, MBD2 DNA inh -1, UHRF1 MBD2 ctr 2, rCAG binder conf 82* and DNA CAG counter 49*.
Screening COc1ccc(CNC(=O)O[C@H]2CC[C@@]34CCCN3C(=O)CCC[C@H]4[C@H]2C)cc1 returned LEDGF integ inh -2, PRMT1 inh 0, MBD2 DNA inh -2 and UHRF1 MBD2 ctr -1.
For O=C1/C(=C/c2ccc(Cl)cc2)SC(=S)N1CCC(=O)N1CCCCC1CCO (configuration not stated) the results were LEDGF integ inh 2, rCAG RNA binder 4, ABHD5-PLIN5 inh 0, PRMT1 inh 1, MBD2 DNA inh 1 and UHRF1 MBD2 ctr 1.
Screening O=C(Nc1ccc(C(=O)O)cc1)/C(=C\C=C\c1ccccc1)NC(=O)c1cccc(Br)c1 returned LEDGF integ inh 9, rCAG RNA binder 78*, ABHD5-PLIN5 inh 1, PRMT1 inh -3, MBD2 DNA inh -6, UHRF1 MBD2 ctr 0, rCAG binder conf 80* and DNA CAG counter 52*.
Screening O=[N+]([O-])c1ccc(N/N=C/c2ccccc2O)cc1 returned LEDGF integ inh -2, rCAG RNA binder 27, ABHD5-PLIN5 inh -1, PRMT1 inh 1, MBD2 DNA inh 1 and UHRF1 MBD2 ctr 1.
For Brc1ccc(N/N=C(/N=Nc2nn[nH]n2)c2ccccc2)cc1 the results were LEDGF integ inh 2, rCAG RNA binder 95*, ABHD5-PLIN5 inh 2, PRMT1 inh 2, MBD2 DNA inh 3, UHRF1 MBD2 ctr 3, rCAG binder conf 92* and DNA CAG counter 67*.
Screening CC1CCc2sc(NC(=O)C3CC(Cl)=CCC3C(=O)O)c(C#N)c2C1 (configuration not stated) returned LEDGF integ inh 0, rCAG RNA binder 49*, ABHD5-PLIN5 inh 1, PRMT1 inh 4, MBD2 DNA inh 0, UHRF1 MBD2 ctr 1, rCAG binder conf 42* and DNA CAG counter 13*.
`O=C(c1ccc2nc(-c3ccco3)c(-c3ccco3)nc2c1)N1CCN(c2ncccn2)CC1` gave LEDGF integ inh 34*, rCAG RNA binder 35*, ABHD5-PLIN5 inh 15, PRMT1 inh 35*, MBD2 DNA inh 4, UHRF1 MBD2 ctr 12, rCAG binder conf 49* and DNA CAG counter 22*.
O=C(Nc1ccc(Br)cc1C(=O)O)c1ccc2c(c1)C(=O)N(Cc1ccccc1)C2=O was read as LEDGF integ inh 0, rCAG RNA binder 49*, ABHD5-PLIN5 inh -4, PRMT1 inh 0, MBD2 DNA inh 7, UHRF1 MBD2 ctr 1, rCAG binder conf 87* and DNA CAG counter 77*.

Screening data deposited in PubChem by The Scripps Research Institute Molecular Screening Center.
